# Several values for one entry are separate records, joined by “and”; a condition that tells them apart may be missing. Equal values may be shown once. In all, about 4,800 compounds went through this assay and about 410 (8.5%) showed an effect of 50% or more. The list comes from a sample in which strong results are over-represented; it also holds similar structures and randomly drawn compounds.
# Test system: Plasmodium falciparum
# Assay: Confirmatory screen in NF54 pLDH assay, in single point, at 2uM, 72h
# Type: functional, Erythrocyte
# Conditions: timepoint 72 hour
Structure (SMILES),% Inhibition,% Inhibition (2 µM)
N#Cc1ccc2c(c1)N(Cc1ccccc1F)C(=O)[C@@H]1CCCN21,7%,
CC[n+]1c(/C=C/N(C)c2ccccc2)oc2ccc(-c3ccccc3)cc21,91%,
CC1=NN(c2ncc(C(F)(F)F)cc2Cl)C(=O)c2ccccc2O1,6%,
CCc1cc(C(=O)N2CCC[C@H](C)C2)c2c(C3CC3)nn(-c3ccccc3)c2n1,4%,
COc1cc2c(cc1CNc1nc(N)nc3c1CCNCC3)CCC2,11%,
CN(C)c1nccc(NC[C@H](N)c2ccccc2)n1,-12%,
NC(=O)c1cc(Cl)c(Cl)c(Cl)c1,-22%,
COc1cc(CNCCN2CCOCC2)ccc1OCc1ccc(C)cc1,10%,
Nc1n[nH]c2c(Cl)c3nnc(-c4ccccc4)n3c(Cl)c12,13%,
O=C(Nc1cccc(Cl)c1)c1ccc(-c2cnc(N3CCCC3)nc2)cc1,-19%,
COc1ccc(-c2[nH]ncc2C(=O)NCC2CCCCC2)cc1OC,6%,
O=C(C[C@H]1CCCN1c1ccnc(C2CC2)n1)c1ccco1,12%,
CCCn1ccnc1-c1cn(Cc2cc3ccccc3[nH]2)nn1,54%,
CCN(C(=O)[C@H]1CCOC1)c1ccc(C(F)(F)F)cc1,5%,
COc1ccc2cc3n(c2c1)C[C@](C(=O)NC1CCCCCC1)(c1ccccc1)N(Cc1ccc(OC(C)C)cc1)C3=O,-23%,
CC(C)(C)c1nc(Cn2cnc3ncc(Br)cc32)no1,6%,
Cc1cccc(CN(Cc2cccc(C)n2)C[C@H]2CCCCO2)n1,90%,
CCOc1ccc(CNC(=O)c2sccc2NC(=O)c2cnccn2)cc1,-15%,
O=C(CC1COCCN1C(=O)C1CCc2ccccc21)c1ccco1 (centres undefined),-17%,
O=C(C[C@H]1CCC(=O)N(Cc2ccccc2)CC1)NC1CCN(Cc2ccccc2)CC1,6%,
COc1ccc(-c2cnn3c(-c4ccccn4)ccnc23)cc1OC,4%,
N#Cc1cccc(-c2n[nH]c3c2CN(c2ccc(-c4ccccc4)nn2)CC3)c1,100%,
CCc1ccc(CN2CCC[C@H](c3ncc[nH]3)C2)nc1,52%,
COc1ccc(-c2cc3c(N4CCN(Cc5ccc6c(c5)OCO6)CC4)nccn3n2)cc1OC,-2%,
O=S(=O)(N[C@H]1CCc2nnc(-c3ccc(F)cc3)n2C1)c1cccnc1,13%,

Structure (SMILES),% Inhibition,% Inhibition (2 µM)
O=C(NCc1cccc(F)c1)[C@H]1CCCN(c2nc3ccccc3n(Cc3ccccc3)c2=O)C1,5%,
COc1cccc(NC(=O)c2ccc3c(c2)N(C)[C@@H]2CCCCCN2C3=O)c1,9%,
Cc1nn(C)c(C)c1-c1cc(C(=O)Nc2cc(F)ccc2F)c2c(C)nn(C)c2n1,2%,
Cc1ncsc1C(=O)N1CCC2(CCCCC2)C1,-22%,
CCCn1nc(-n2cnnc2)c(NS(=O)(=O)c2ccc(Br)cc2)c1C,11%,
CCC(=O)N1CCc2sc(S(=O)(=O)N3CCN(c4cc(C)ccc4C)CC3)cc2C1,38%,
O=C(c1cccc(C(=O)N2CCN(C(c3ccccc3)c3ccccc3)CC2)c1)N1CCN(C(c2ccccc2)c2ccccc2)CC1,26%,
CNC(=O)c1cc(Br)cnc1NC,10%,
Cc1cccn2cc(CN(C)[C@H](c3ccccn3)C3CC3)nc12,4%,
O=C(/N=C(/c1ccccc1)N1CCCCC1)C(F)(F)C(F)(F)C(F)(F)C(F)(F)C(F)(F)C(F)(F)F,,1% and 0%
Cc1cc2c(cc1C)N(CC(=O)Nc1ccc(C(F)(F)F)cc1)C(=O)CC(c1cccs1)=N2,-23%,
CC(C)(C)NC(=O)CNC(=O)c1cccc(F)c1,-8%,
Nc1nc(N2CCN(c3ccc(F)c(Cl)c3)CC2)cc([C@H]2C[C@@H](N)C2)n1,34%,
Cc1ncsc1[C@@H]1CC(=O)Nc2nc(N3CCC(C)CC3)nc(O)c21,-19%,
COc1cccc(S(=O)(=O)N2CCC(OCCOc3ccccc3)CC2)c1,7%,
CN1CCC[C@H](C(=O)Nc2nc(C3CC3)cs2)C1,-2%,
O=C(Nc1nnc(C2CC2)s1)[C@@H]1Cc2ccccc2O1,5%,
CCN(CC)C(=O)c1cnc2snc(C)c2c1N1CCC(C(=O)Nc2c(C)cc(C)cc2C)CC1,34%,
Cc1ccc(NC(=N)NC2=N[C@@H](CC(=O)Nc3cccc(C(F)(F)F)c3)C(=O)N2)cc1,-10%,
CC(=O)N1C(C(=O)O)Cc2c([nH]c3ccccc23)C1c1ccc2c(c1)OCO2 (centres undefined),5%,
COc1ccc([C@H](NC(=O)CCc2ccccc2)c2c(O)ccc3ccccc23)cc1,-6%,
CCn1nccc1CNc1ccc(F)cc1F,2%,
CCCN(CC(=O)O)S(=O)(=O)c1cccc(C)c1Br,-23%,
Cc1nn(Cn2nc(-c3ccc(F)cc3)c(Br)c2-c2ccc(F)cc2)c(C)c1Cl,6%,
CCCCN1CCN(C(=O)CN2CCN(Cc3ccc(F)cc3Cl)C2=O)CC1,1%,

Structure (SMILES),% Inhibition,% Inhibition (2 µM)
O=C(Nc1ccccc1)C(=O)Nc1ccc2ncc(Cl)n2c1,7%,
COc1ccc(C(=O)n2nc(Nc3ccccc3Cl)cc2Nc2ccccc2Cl)cc1,12%,
CN([C@H]1CCc2nn(CC3CC3)c(=O)n2CC1)S(=O)(=O)c1ccccc1C(F)(F)F,1%,
Cc1[nH]c2ncnc(NC(=O)c3cccc(-n4ccnn4)c3)c2c1C,12%,
Cc1cc(C)nc(N[C@H](c2ccc(F)cc2)c2cc(C)sc2NC(=O)c2ccccc2)n1,6%,
C[C@]1(C(=O)O)Nc2ccccc2-c2nc(=O)c(-c3ccccc3)nn21,9%,
COc1cc(C(=O)Nc2scnc2C)cc(OC)c1OC,7%,
Cc1cc(-c2cc(O)cc(CC[C@H]3CCCCN3)c2)ccn1,91%,
Oc1csc(Cc2nc(C(F)(F)F)cs2)n1,-4%,
CCOC(=O)c1c(CN2CCOCC2)n(-c2ccc(C)cc2)c2ccc(Oc3nccc(Nc4ccccc4)c3C#N)cc12,7%,
CN(C)CCN(C)c1ccc(Br)cc1NCc1cncn1C,39%,
CNc1nccc(OCc2ccccc2)n1,9%,
O=C(CN1N=C(C(=O)Nc2ccccc2)CCC1=O)Nc1ccc(OC(F)(F)F)cc1,-8%,
CCC(=O)OCCN1CCN(CCN(C(=O)CC)c2ccc(C3CCCC3)cc2)CC1,3%,
COc1ccc2nc(N3CN(Cc4ccccc4)CN(c4nc5ccc(OC)cc5s4)C3)sc2c1,1%,
Cc1ccc(N2C(=O)C[C@]3(CC3(c3ccccc3)c3ccccc3)C2=O)cc1,6%,
Cc1cc(C)n(CCC(=O)N2CC[C@H](c3nc(C4CCOCC4)no3)C2)n1,9%,
O=C(CN1CCC(c2ccc(F)c(F)c2)CC1)NCc1cccnc1,-8%,
CCN1C(=O)c2ccccc2N2C(=O)CC[C@@]12C(=O)Nc1cccc(OC)c1,96%,
Cc1ccc(S(=O)(=O)Nc2ccccc2-c2nnc(-c3c(NS(=O)(=O)c4ccc(C)cc4)ccc4ccccc34)o2)cc1,-13%,
O=C1NS(=O)(=O)c2cc(N3CCN(Cc4ccccc4)CC3)ccc21,8%,
O=C1C2CC=CCC2C(=O)N1CNc1ccc(Cl)cc1 (centres undefined),-9%,
CC1CCN(Cc2ccc(CNCc3c[nH]nc3-c3ccc(F)cc3)cc2)CC1,50%,
Cc1ccc(S(=O)(=O)N2CC[C@H](CC(=O)NCc3ccccc3)C2)c(C)c1,-22%,
COc1ccc(C(C)(C)C(=O)N(C)Cc2cn(C)nc2C(C)C)cc1,13%,

Structure (SMILES),% Inhibition,% Inhibition (2 µM)
COc1ccc(-c2noc(CCn3c(=O)[nH]c4cc5c(cc4c3=O)OCO5)n2)c(OC)c1,6%,
O=C(CCC1CCCCC1)Nc1ncccn1,-9%,
COc1cccc(NC(=O)Cn2c(=O)n(C)c(=O)c3sc(N4CCCC4)nc32)c1,1%,
Cc1nnc(N2CC[C@H](c3nnc[nH]3)C2)s1,4%,
CCc1c[nH]c(CNC(=O)C2(C(=O)NC3CC3)CCC2)n1,7%,
CC(C)N(CC(=O)Nc1nccs1)Cc1ccccn1,59%,
COC(=O)C1=C(C(=O)OC)SC(=C2C(=S)C(C)(C)N(C(=O)COc3ccc4ccccc4c3)c3ccccc32)S1,7%,
Cc1nn(-c2nc3ccccc3[nH]2)c(O)c1CCC(C)C,68%,
Cc1ccc(-c2noc(CCC(=O)NC[C@H]3CCCO3)n2)c(=O)n1C(C)C,0%,
CC(C)CN1C(=O)CC[C@@H](C(=O)NCCCN2CCOCC2)[C@@H]1c1cccnc1,-17%,
CC(C)(C)C1CC(NC(=O)C2CC=CC2)CCO1 (centres undefined),-1%,
c1ccc(C(c2ccccc2)N2CCN(c3nn4cnnc4c4ccccc34)CC2)cc1,65%,
CN1CCN(c2c(F)cc3c(=O)c(C(=O)O)cn(-c4ccc(OC5CC6CCC5(C)C6(C)C)c(F)c4)c3c2F)CC1 (centres undefined),-4%,
COc1nc(-c2cccc(C(=O)N3C[C@@H]4CC[C@H](C3)C(=O)N4)c2)ncc1F,85%,
Clc1ccc(Cn2cc(CNCCCn3ccnc3)c3ccccc32)c(Cl)c1,100%,
CC(C)(C)C(=O)/C(=N\OC(=O)Nc1ccc(Cl)cc1)n1cncn1,0%,
O[C@H]1Cc2ccccc2[C@H]1Nc1nc(-c2ccccn2)nc2c1CCNC2,-7%,
O=C(NCC1CCCCC1O)c1cnn2ccncc12 (centres undefined),-5%,
CC1CCCC(C)C12NC(=O)N(CN1CCN(CCOc3ccccc3Cl)CC1)C2=O (centres undefined),5%,
CN1CCN(c2nc(O)c3c(n2)NC(=O)C[C@H]3c2c(F)cccc2F)CC1,0%,
Cc1cc(C)cc(-c2cc3nc(C)cc(N4CCC(C(=O)NCc5cccc(F)c5)CC4)n3n2)c1,67%,
CC[C@H]1Cn2c(C(=O)NCc3ccc4c(c3)OCO4)cc3c(Cl)ccc(c32)O1,-10%,
CCCC1(CNC(=O)Nc2nc(CS(C)(=O)=O)no2)CC1,6%,
CCC(CC)N1CC(C(=O)NC2COc3ccc(C)cc32)CC1=O (centres undefined),-21%,
